Assay results as given in PubChem BioAssay (NCI).
This is part of a sample that, as a whole, favours compounds with a hit. Of some 79,000 tested, about 15% had one in any assay. Activity calls are given as the source filed them. Rule as the data show it: active = growth inhibition above about 70%; inactive = the rest.

Key:
[1] = NCI Yeast Anticancer Drug Screen. Data for the rad52 strain (AID 147);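 also: 0% = growth of vehicle-treated control cultures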; conditions: S. cerevisiae rad52 mutant growth inhibition, stronger effect = higher value
How it was run: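 Compounds are applied to a genetically defined yeast strain lacking normal DNA damage repair, and inhibition of growth is expressed relative to cultures given vehicle only.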

[2] = NCI Yeast Anticancer Drug Screen. Data for the wt1 strain (AID 149);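 also: 0% = growth of vehicle-treated wt1 cultures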; conditions: S. cerevisiae wt1 strain (SPY 50644) growth inhibition, stronger effect = higher value
How it was run: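 Measured: growth of wt1 yeast under compound versus vehicle treatment, reported as inhibition.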

[3] = NCI Yeast Anticancer Drug Screen. Data for the rad50EPP+ strain (AID 151);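 also: 0% = growth of vehicle-treated control cultures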; conditions: S. cerevisiae rad50 mutant strain, stronger effect = higher value
How it was run: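 Compounds were applied to the rad50EPP+ yeast strain, which bears a defined DNA repair alteration, and growth inhibition was determined relative to vehicle-treated cultures.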

[4] = NCI Yeast Anticancer Drug Screen. Data for the rad50 strain (AID 155);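 also: 0% = growth of vehicle-only cultures of the same strain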; conditions: S. cerevisiae rad50 strain growth inhibition, stronger effect = higher value
How it was run: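 Growth of the mutant yeast was measured after compound exposure and referenced to vehicle-treated cultures.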

[5] = NCI Yeast Anticancer Drug Screen. Data for the mec2-1 strain (AID 157); conditions: S. cerevisiae mec2-1 strain, stronger effect = higher value
How it was run: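 Strain: mec2-1 (DNA repair/cell cycle alteration). Compound exposure, then growth measured; inhibition expressed relative to vehicle.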

[6] = NCI Yeast Anticancer Drug Screen. Data for the rad14 strain (AID 159);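 also: 0% = growth of vehicle-treated control cultures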; conditions: S. cerevisiae rad14 strain growth inhibition, stronger effect = higher value
How it was run: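 Here, inhibition of yeast growth was measured after compound exposure, using a strain with a genetic defect in DNA damage repair and vehicle-treated cultures as the reference.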

[7] = NCI Yeast Anticancer Drug Screen. Data for the sgs1 mgt1 strain (AID 161);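 also: 0% = growth of cultures given vehicle only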; conditions: S. cerevisiae sgs1 mgt1 strain, stronger effect = higher value
How it was run: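 Test agents were incubated with a DNA-repair-mutant yeast strain. Growth was then read and compared against vehicle-treated controls.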

[8] = NCI Yeast Anticancer Drug Screen. Data for the CLN2oe strain (AID 163);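 also: 0% = growth of vehicle-only control cultures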; conditions: S. cerevisiae CLN2oe strain, stronger effect = higher value
How it was run: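 Growth of a genetically modified yeast strain is measured after compound exposure and compared with cultures given vehicle alone.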

[9] = NCI Yeast Anticancer Drug Screen. Data for the cln2 rad14 strain (AID 165);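 also: 0% = growth equal to vehicle treated cultures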; conditions: S. cerevisiae cln2 rad14 strain, stronger effect = higher value
How it was run: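 Compounds are applied to the cln2 rad14 yeast strain, and growth is then compared with that of vehicle-treated cultures to give inhibition.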

[10] = NCI Yeast Anticancer Drug Screen. Data for the bub3 strain (AID 167); conditions: S. cerevisiae bub3 mutant strain, stronger effect = higher value
How it was run: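 Whole-cell yeast assay. The mutant strain was incubated with compounds, and growth inhibition was determined by comparison with vehicle-treated cells.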

[11] = NCI Yeast Anticancer Drug Screen. Data for the wt2 strain (AID 169);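 also: 0% = growth of vehicle-treated yeast cultures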; conditions: S. cerevisiae wt2 strain growth inhibition, stronger effect = higher value
How it was run: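 This strain belongs to a panel of yeast strains with defined genetic alterations in DNA damage repair or cell cycle control. Compounds are applied, and growth inhibition is measured against vehicle-treated cultures.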

[12] = NCI Yeast Anticancer Drug Screen. Data for the mlh1 strain (AID 171);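 also: 0% = growth of vehicle-treated control cultures of the same strain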; conditions: S. cerevisiae mlh1 strain growth inhibition, stronger effect = higher value
How it was run: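 Growth of the mutant yeast strain after compound exposure, expressed as inhibition relative to vehicle-only controls.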

[13] = NCI Yeast Anticancer Drug Screen. Data for the sgs1 strain (AID 173);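 also: 0% = growth of vehicle-only control cultures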; conditions: S. cerevisiae sgs1 mutant, stronger effect = higher value
How it was run: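 Growth of a yeast strain bearing a defined genetic alteration is measured after compound treatment. Inhibition is expressed relative to vehicle-only controls.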

[14] = NCI Yeast Anticancer Drug Screen. Data for the mlh1 rad18 strain (AID 175); conditions: S. cerevisiae mlh1 rad18 strain growth inhibition, stronger effect = higher value
How it was run: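 Read-out is yeast growth inhibition, calculated against vehicle-only controls. The compound was applied to a strain engineered with DNA damage repair alterations.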

[15] = NCI Yeast Anticancer Drug Screen. Data for the rad18 strain (AID 177); conditions: S. cerevisiae rad18 mutant growth inhibition, stronger effect = higher value
How it was run: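 Growth of the mutant yeast strain after compound exposure, normalised to vehicle-only cultures.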

[16] = at 5.0 µM (retest, dose inferred, filed as 0.5)
[17] = at 50.0 µM (retest, dose inferred, filed as 5.0)

Measured: growth inhibition

O=C1C=CC(=O)N1c1ccc(I)cc1
inactive: [1]; at 1.2 µM 12% | [1]; at 3.7 µM 26% | [2]; at 1.2 µM -9% | [2]; at 3.7 µM 33% | [3]; at 1.2 µM 59% | [4]; at 1.2 µM 21% | [4]; at 3.7 µM 37% | [4]; [16] 26% | [4]; [17] 54% | [5]; at 1.2 µM 12% | [5]; at 3.7 µM 41% | [5]; [16] 31% | [5]; [17] 65% | [6]; at 1.2 µM 11% | [6]; at 3.7 µM 28% | [8]; at 1.2 µM 13% | [8]; at 3.7 µM 26% | [9]; [16] 56% | [10]; at 1.2 µM 5% | [10]; at 3.7 µM 15% | [11]; at 1.2 µM -2% | [11]; at 3.7 µM 16% | [12]; at 1.2 µM 13% | [12]; at 3.7 µM 40% | [13]; at 1.2 µM 29% | [14]; [16] 17% | [15]; at 1.2 µM 27% | [15]; at 3.7 µM 35% | [15]; at 11.0 µM 49%
active: [1]; at 11.0 µM 97% | [1]; at 33.0 µM 99% | [1]; at 100.0 µM 98% | [2]; at 11.0 µM 96% | [2]; at 33.0 µM 99% | [2]; at 100.0 µM 98% | [3]; at 3.7 µM 70% | [3]; at 11.0 µM 99% | [3]; at 33.0 µM 100% | [3]; at 100.0 µM 99% | [4]; at 11.0 µM 96% | [4]; at 33.0 µM 98% | [4]; at 50.0 µM 92% | [4]; at 100.0 µM 98% | [5]; at 11.0 µM 99% | [5]; at 33.0 µM 99% | [5]; at 50.0 µM 93.7% | [5]; at 100.0 µM 100% | [6]; at 11.0 µM 97% | [6]; at 33.0 µM 99% | [6]; at 100.0 µM 98% | [7]; [16] 97% | [7]; [17] 100% | [7]; at 50.0 µM 93.6% | [8]; at 11.0 µM 96% | [8]; at 33.0 µM 100% | [8]; at 100.0 µM 99% | [9]; [17] 100% | [9]; at 50.0 µM 92.1% | [10]; [16] 100% | [10]; at 11.0 µM 98% | [10]; at 33.0 µM 99% | [10]; [17] 99% | [10]; at 50.0 µM 92.4% | [10]; at 100.0 µM 98% | [11]; at 11.0 µM 81% | [11]; at 33.0 µM 100% | [11]; at 100.0 µM 99% | [12]; at 11.0 µM 98% | [12]; at 33.0 µM 100% | [12]; at 100.0 µM 99% | [13]; at 3.7 µM 76% | [13]; at 11.0 µM 100% | [13]; at 33.0 µM 100% | [13]; at 100.0 µM 100% | [14]; [17] 72% | [14]; at 50.0 µM 92.2% | [15]; at 33.0 µM 99% | [15]; at 100.0 µM 99%

CC1=CCCC2C1(C)CCC(C)C2(C)Cc1cc(O)ccc1O (stereo unspecified)
active: [1]; at 11.0 µM 70% | [1]; at 33.0 µM 98% | [1]; at 100.0 µM 93% | [2]; at 33.0 µM 98% | [2]; at 100.0 µM 96% | [3]; at 33.0 µM 86% | [3]; at 100.0 µM 88% | [4]; at 33.0 µM 98% | [4]; [17] 96% | [4]; at 50.0 µM 88.9% | [4]; at 100.0 µM 93% | [5]; at 33.0 µM 99% | [5]; [17] 97% | [5]; at 50.0 µM 90.6% | [5]; at 100.0 µM 95% | [6]; at 33.0 µM 98% | [6]; at 100.0 µM 94% | [7]; [17] 97% | [7]; at 50.0 µM 90.5% | [8]; at 33.0 µM 97% | [8]; at 100.0 µM 87% | [9]; [17] 97% | [9]; at 50.0 µM 88.5% | [10]; at 33.0 µM 99% | [10]; [17] 96% | [10]; at 50.0 µM 88.6% | [10]; at 100.0 µM 93% | [11]; at 11.0 µM 98% | [11]; at 33.0 µM 97% | [11]; at 100.0 µM 89% | [12]; at 33.0 µM 98% | [12]; at 100.0 µM 94% | [13]; at 11.0 µM 79% | [13]; at 33.0 µM 99% | [13]; at 100.0 µM 95% | [14]; [16] 83% | [14]; [17] 93% | [14]; at 50.0 µM 88%
inactive: [1]; at 1.2 µM 12% | [1]; at 3.7 µM 31% | [2]; at 1.2 µM -5% | [2]; at 3.7 µM 13% | [2]; at 11.0 µM 31% | [3]; at 1.2 µM -6% | [3]; at 3.7 µM 39% | [3]; at 11.0 µM 69% | [4]; at 1.2 µM -3% | [4]; at 3.7 µM 19% | [4]; [16] 22% | [4]; at 11.0 µM 51% | [5]; at 1.2 µM 5% | [5]; at 3.7 µM 17% | [5]; [16] 46% | [5]; at 11.0 µM 45% | [6]; at 1.2 µM 15% | [6]; at 3.7 µM 15% | [6]; at 11.0 µM 35% | [7]; [16] 39% | [8]; at 1.2 µM -73% | [8]; at 3.7 µM -57% | [8]; at 11.0 µM -91% | [9]; [16] 10% | [10]; at 1.2 µM 9% | [10]; at 3.7 µM 18% | [10]; [16] 44% | [10]; at 11.0 µM 60% | [11]; at 1.2 µM -28% | [11]; at 3.7 µM -7% | [12]; at 1.2 µM -1% | [12]; at 3.7 µM 19% | [12]; at 11.0 µM 38% | [13]; at 1.2 µM 4% | [13]; at 3.7 µM 31%
